# Measurements taken from the supplement of paper PMC8728848.
# Many of the other results were omitted from the sample, so the strongest signals are more common in it than they were.
# B1: PFL (Pseudomonas fluorescens) (protein)
# chain: MSKYAVANQWGGSSAPWHPGGTWVLGARDNQNVVAIEIKSGDGGKSFTGTMTYAGEGPIGFKAQRTGQNQYNVENQWGGNDAPWHPGGKWVIGGRDNQNVIALSVTSSDGGKNLSGTNTYANEGPIGFRGQIE
# Legend:
# Experiment in all cases: glycan array binding signal (z-score within array); higher = stronger binding
# Conditions in all cases: glycan notation: IUPAC condensed, linker removed
# [1] = target: Fuc(a1-2)Gal(b1-3)GalNAc(b1-3)Gal(a1-4)Gal(b1-4)Glc
# Outline: (§1)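 The Consortium for Functional Glycomics database supplied 3228 glycan arrays, of which those lacking an available protein sequence were dropped. The binding signal, a within-array Z-score, was averaged across arrays of the same protein sequence and across linkers. Negative scores can be read as non-binding.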
# [2] = target: Fuc(a1-2)Gal(b1-3)GlcNAc(b1-3)[Gal(b1-4)GlcNAc(b1-6)]Gal(b1-4)Glc
# Outline: as §1
# [3] = target: Fuc(a1-2)Gal(b1-3)[Fuc(a1-4)]GlcNAc(b1-3)[Fuc(a1-3)[Gal(b1-4)]GlcNAc(b1-6)]Gal(b1-4)Glc
# Outline: as §1
# [4] = target: Fuc(a1-2)[Gal(a1-3)]Gal(b1-3)GlcNAc(b1-2)Man(a1-3)[Fuc(a1-2)[Gal(a1-3)]Gal(b1-3)GlcNAc(b1-2)Man(a1-6)]Man(b1-4)GlcNAc(b1-4)[Fuc(a1-6)]GlcNAc
# Outline: as §1
# [5] = target: Fuc(a1-2)[Gal(a1-3)]Gal(b1-4)GlcNAc(b1-2)Man(a1-3)[Fuc(a1-2)[Gal(a1-3)]Gal(b1-4)GlcNAc(b1-2)Man(a1-6)]Man(b1-4)GlcNAc(b1-4)GlcNAc
# Outline: as §1
# [6] = target: Fuc(a1-2)[GalNAc(a1-3)]Gal(b1-3)GlcNAc(b1-2)Man(a1-3)[Fuc(a1-2)[GalNAc(a1-3)]Gal(b1-3)GlcNAc(b1-2)Man(a1-6)]Man(b1-4)GlcNAc(b1-4)[Fuc(a1-6)]GlcNAc
# Outline: as §1
# [7] = target: Fuc(a1-2)[GalNAc(a1-3)]Gal(b1-4)Glc
# Outline: as §1
# [8] = target: Fuc(a1-2)[GalNAc(a1-3)]Gal(b1-4)GlcNAc(b1-3)[Fuc(a1-2)[GalNAc(a1-3)]Gal(b1-4)GlcNAc(b1-6)]GalNAc
# Outline: as §1
# [9] = target: Fuc(a1-2)[GalNAc(a1-3)]Gal(b1-4)[Fuc(a1-3)]GlcNAc
# Outline: as §1
# Fuc(a1-3)GlcNAc = target: Fuc(a1-3)GlcNAc
# Outline: as §1
# [10] = target: Fuc(a1-3)[GalNAc(b1-4)]GlcNAc
# Outline: as §1
# Fuc(a1-4)GlcNAc = target: Fuc(a1-4)GlcNAc
# Outline: as §1
# [11] = target: Gal(a1-3)Gal(b1-3)[Fuc(a1-4)]GlcNAc(b1-2)Man(a1-3)[Gal(a1-3)Gal(b1-3)[Fuc(a1-4)]GlcNAc(b1-2)Man(a1-6)]Man(b1-4)GlcNAc(b1-4)GlcNAc
# Outline: as §1
# [12] = target: Gal(b1-3)[Fuc(a1-4)]GlcNAc(b1-2)Man(a1-3)[Gal(b1-3)[Fuc(a1-4)]GlcNAc(b1-2)Man(a1-6)]Man(b1-4)GlcNAc(b1-4)[Fuc(a1-6)]GlcNAc
# Outline: as §1
# [13] = target: Gal(b1-4)GlcNAc(b1-2)[Gal(b1-4)GlcNAc(b1-4)]Man(a1-3)[Gal(b1-4)GlcNAc(b1-2)[Gal(b1-4)GlcNAc(b1-6)]Man(a1-6)]Man(b1-4)GlcNAc(b1-4)GlcNAc
# Outline: as §1
# [14] = target: Gal(b1-4)GlcNAc(b1-2)[Gal(b1-4)GlcNAc(b1-4)]Man(a1-3)[GlcNAc(b1-4)][Gal(b1-4)GlcNAc(b1-2)Man(a1-6)]Man(b1-4)GlcNAc(b1-4)GlcNAc
# Outline: as §1
# [15] = target: Gal(b1-4)GlcNAc(b1-3)Gal(b1-3)GalNAc
# Outline: as §1
# [16] = target: Gal(b1-4)GlcNAc(b1-6)[Gal(b1-3)]GalNAc
# Outline: as §1
# [17] = target: Gal(b1-4)GlcNAc(b1-6)[Gal(b1-4)GlcNAc(b1-3)]GalNAc
# Outline: as §1
# Gal3S(b1-3)GalNAc = target: Gal3S(b1-3)GalNAc
# Outline: as §1
# Gal6S(b1-4)Glc6S = target: Gal6S(b1-4)Glc6S
# Outline: as §1
# [18] = target: GalNAc3S(b1-4)[Fuc(a1-3)]GlcNAc
# Outline: as §1
# Glc(a1-4)Glc = target: Glc(a1-4)Glc
# Outline: as §1
# [19] = target: GlcNAc(a1-4)Gal(b1-4)GlcNAc(b1-3)Gal(b1-4)GlcNAc
# Outline: as §1
# [20] = target: GlcNAc(b1-3)Gal(b1-4)GlcNAc(b1-2)Man(a1-3)[GlcNAc(b1-3)Gal(b1-4)GlcNAc(b1-2)Man(a1-6)]Man(b1-4)GlcNAc(b1-4)GlcNAc
# Outline: as §1
# [21] = target: GlcNAc(b1-3)Gal(b1-4)GlcNAc(b1-3)GalNAc
# Outline: as §1
# [22] = target: GlcNAc(b1-3)Gal(b1-4)GlcNAc(b1-3)[GlcNAc(b1-3)Gal(b1-4)GlcNAc(b1-3)]GalNAc
# Outline: as §1
# [23] = target: GlcNAc(b1-3)Gal(b1-4)GlcNAc(b1-6)[Gal(b1-3)]GalNAc
# Outline: as §1
# [24] = target: GlcNAc(b1-6)Gal(b1-4)GlcNAc
# Outline: as §1
# [25] = target: Man(a1-2)Man(a1-3)[Man(a1-2)Man(a1-6)]Man(a1-6)[Man(a1-2)Man(a1-2)Man(a1-3)]Man(b1-4)GlcNAc(b1-4)GlcNAc
# Outline: as §1
binder,measurement,setting,value
B1,glycan array binding signal (z-score),[1],-0.111
same,glycan array binding signal (z-score),[2],-0.11
same,glycan array binding signal (z-score),[3],-0.113
same,glycan array binding signal (z-score),[4],0.415
same,glycan array binding signal (z-score),[5],-0.073
same,glycan array binding signal (z-score),[6],0.249
same,glycan array binding signal (z-score),[7],-0.112
same,glycan array binding signal (z-score),[8],-0.103
same,glycan array binding signal (z-score),[9],-0.111
same,glycan array binding signal (z-score),Fuc(a1-3)GlcNAc,-0.12
same,glycan array binding signal (z-score),[10],-0.105
same,glycan array binding signal (z-score),Fuc(a1-4)GlcNAc,-0.116
same,glycan array binding signal (z-score),[11],0.499
same,glycan array binding signal (z-score),[12],0.665
same,glycan array binding signal (z-score),[13],0.988
same,glycan array binding signal (z-score),[14],-0.117
same,glycan array binding signal (z-score),[15],-0.116
same,glycan array binding signal (z-score),[16],-0.113
same,glycan array binding signal (z-score),[17],-0.108
same,glycan array binding signal (z-score),Gal3S(b1-3)GalNAc,-0.116
same,glycan array binding signal (z-score),Gal6S(b1-4)Glc6S,-0.107
same,glycan array binding signal (z-score),[18],-0.116
same,glycan array binding signal (z-score),Glc(a1-4)Glc,-0.116
same,glycan array binding signal (z-score),[19],-0.117
same,glycan array binding signal (z-score),[20],-0.111
same,glycan array binding signal (z-score),[21],-0.112
same,glycan array binding signal (z-score),[22],-0.11
same,glycan array binding signal (z-score),[23],-0.115
same,glycan array binding signal (z-score),[24],-0.117
same,glycan array binding signal (z-score),[25],3.46
